The text below walks through data of the supplement of paper PMC10338343.

The subject of experiment [1] is MILI (PIWIL2) piRISC loaded with piRNA #1 (26 nt). Nature of the experiment: pre-steady-state target cleavage rate (min^-1); guide: piRNA #1 5'p-UGAGGUAGUAGGUUGUAUAGUAUCCA; higher = faster piRNA-guided slicing of the target. Particulars: auxiliary factor: 500 nM mouse GTSF1. The procedure, abridged:
(§1)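 Cleave-'n-Seq: 1 nM active affinity-purified piRISC with one synthetic guide and 0.1 nM transcribed, DNA-blocked target RNA library were mixed, with or without 500 nM GTSF1 partner protein, in HEPES–potassium acetate buffer at 33 °C for 0–8 or 0–960 min. Uncleaved targets were sequenced and normalised to depth and to weakly complementary targets, three trials were pooled, and k3 was capped at 0.0001 min^-1. The pre-steady-state cleavage rate was fitted […].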

Experiment [2] relates to EfPiwi piRISC loaded with piRNA #1 (26 nt). Nature of the experiment: pre-steady-state target cleavage rate (min^-1); auxiliary factor: 500 nM Ephydatia muelleri Gtsf1; guide: piRNA #1 5'p-UGAGGUAGUAGGUUGUAUAGUAUCCA; MIWI and MILI are mouse PIWI proteins and EfPiwi is from a freshwater sponge; tags in brackets are library labels; higher = faster piRNA-guided slicing of the target. The gist of the method:
as §1

± gives the standard deviation.

For the sequence GGAGUGGAUACUAUACUACCAACUACCUCA, the “pre-steady-state target cleavage rate” value is 0.00975 ± 0.0022 in experiment [1] and 0.00428 ± 0.002 in experiment [2].
For GGAGAGGAUACUAUACAAGCUACUAGCUCA, in that order: 0.0601 ± 0.013 and 0.00266 ± 0.0018.
For GGAGAGCGAUACUAUACAACCUACUACCUCA, in that order: 0.249 ± 0.02 and 0.0132 ± 0.006.
For GGAGAGGAUAGUAUACAACCUUCUACCUCA, in that order: 0.00649 ± 0.004 and 0.00304 ± 0.0024.
Turning to GGAGUGGAUAGUAUACAACCAACUACCUCA, the “pre-steady-state target cleavage rate” value turned out to be 0.0064 ± 0.0029 in experiment [1] and 0.00306 ± 0.0018 in experiment [2].
For GGAGUGGAUACUAUACAACCUACUACCUUCA, in that order: 0.128 ± 0.01 and 0.168 ± 0.061.
For GGAGUGGUUAGUAUACAACCUACUACCUCA, in that order: 0.105 ± 0.011 and 0.00533 ± 0.0036.
For “GGAGACCAUACUAUACAACCUACUACCUCU [g2:g23:cont:t1U]”, in that order: 0.254 ± 0.024 and 1.45 ± 0.55.
For GGAGAGGAUACUAUACUACCUAGUACCUCA, the “pre-steady-state target cleavage rate” value stood at 0.00407 ± 0.0037 in experiment [1] and 0.00301 ± 0.0017 in experiment [2].
For GGAGACCAAACAAUACAACCUACUACCUCA, in that order: 0.0678 ± 0.024 and 0.00594 ± 0.0054.
For GGAGACCAUACCAUACAACCUACUACCUCA, in that order: 0.157 ± 0.027 and 0.107 ± 0.044.
For GGAGACCUAACAAUACAUCCUACUACCUCA, in that order: 0.191 ± 0.031 and 0.00431 ± 0.0035.
Turning to GGAGACGAUACUAUACAACCUACUACCGCA, the “pre-steady-state target cleavage rate” value in experiment [1] is 0.161 ± 0.021; in experiment [2], 0.00926 ± 0.0033.
GGAGACGAUACUAUAGCAACCUACUACCUCA: the results for the “pre-steady-state target cleavage rate” value in experiment [1] and in experiment [2] were 0.162 ± 0.013 and 0.00432 ± 0.0027, respectively.
For GGAGACGUUACUAUACAACGUACUACCUCA, in that order: 0.0206 ± 0.0027 and 0.00362 ± 0.0014.
For GGAGACCAUACUAUACAACCUACUACCCCA, in that order: 0.156 ± 0.024 and 0.00577 ± 0.0028.
For GGAGACGAUACAAUACAACCUUCUACCUCA, in that order: 0.0137 ± 0.0038 and 0.00327 ± 0.0022.
With “GGAGACCUAUCUAUACAACCUACUACCUCG [g2:g20:cont:t1G]”, the “pre-steady-state target cleavage rate” value in experiment [1] is 0.11 ± 0.012; in experiment [2] it was 0.061 ± 0.024.
For GGAGACCAUUCUAUACAACCUACUAGCUCA, in that order: 0.0909 ± 0.015 and 0.00323 ± 0.0026.
For GGAGUGGAUACUAUAUCAACCUACUACCUCA, in that order: 0.143 ± 0.013 and 0.0851 ± 0.03.
For GGAGUGGAUACUAUACAACCUACUUACCUCA, in that order: 0.133 ± 0.011 and 0.00852 ± 0.0034.
With GGAGACCUUACUAUACAACCUACUACCUUCA, the “pre-steady-state target cleavage rate” value in experiment [1] is 0.16 ± 0.015; in experiment [2] it was 0.0532 ± 0.019.
For GGAGACGAUACUAUACAACCUACUACCUA, the “pre-steady-state target cleavage rate” value in experiment [1] turned out to be 0.151 ± 0.018; in experiment [2], 0.104 ± 0.038.
Consider GGAGUGGAUACUAUUACAACCUACUACCUCA, for which the results for the “pre-steady-state target cleavage rate” value in experiment [1] and in experiment [2] were 0.155 ± 0.0095 and 0.131 ± 0.047, respectively.
For GGAGACGAUACUAUACAUCCUACUAGCUCA, in that order: 0.173 ± 0.027 and 0.00336 ± 0.0019.
For GGAGAGGAUACUAUACAACCCACUACCUCA, in that order: 0.0214 ± 0.0051 and 0.00601 ± 0.0024.
Consider GGAGACCAUACUCUACAACCUACUACCUCA, for which the “pre-steady-state target cleavage rate” value worked out at 0.161 ± 0.018 in experiment [1] and 0.00922 ± 0.0037 in experiment [2].
For GGAGACGAUACUAUAGAACCUACUAGCUCA, in that order: 0.0159 ± 0.0077 and 0.00419 ± 0.0018.
For GGAGUGGAUACUUUACAAGCUACUACCUCA, in that order: 0.192 ± 0.013 and 0.00397 ± 0.0024.
For GGAGACCUAUCUAGUACAACCUACUACCUCA, in that order: 0.0316 ± 0.0066 and 0.00434 ± 0.0035.
On to GGAGACCUAUCGAUACAACCUACUACCUCA, for which the entries for the “pre-steady-state target cleavage rate” value in experiment [1] and in experiment [2] were 0.0869 ± 0.014 and 0.0102 ± 0.0056, respectively.
Take GGAGAGGAUACUAAACAACCUACUAGCUCA: the figures for the “pre-steady-state target cleavage rate” value in experiment [1] and in experiment [2] were 0.0547 ± 0.012 and 0.00242 ± 0.0017, respectively.
For GGAGACCAUACUAUCCAACCUACUACCUCA, in that order: 0.178 ± 0.017 and 0.00636 ± 0.0033.
For GGAGAGGAAACUAUACAACCUACUACCUCA, in that order: 0.222 ± 0.026 and 0.00596 ± 0.0036.
For GGAGAGGAUACUCAUACAACCUACUACCUCA, in that order: 0.149 ± 0.015 and 0.0605 ± 0.024.
For GGAGUGGAUACCAUACAACCUACUACCUCA, the “pre-steady-state target cleavage rate” value in experiment [1] stood at 0.231 ± 0.02; in experiment [2], 0.157 ± 0.051.
For GGAGUGGAUACUAUACUACCUACUAGCUCA, in that order: 0.0877 ± 0.012 and 0.0027 ± 0.0021.
For GGAGUCGAUACUAUUCAACCUACUACCUCA, in that order: 0.192 ± 0.012 and 0.00506 ± 0.0029.
For GGAGACCAAACUAUACAACCUACUACCUGA, in that order: 0.133 ± 0.045 and 0.00429 ± 0.0028.
As to GGAGAGGAUACUAUCACAACCUACUACCUCA, the “pre-steady-state target cleavage rate” value in experiment [1] was determined as 0.136 ± 0.011; in experiment [2] it was 0.0777 ± 0.031.
For GGAGACCAUACUACUACAACCUACUACCUCA, in that order: 0.137 ± 0.015 and 0.0205 ± 0.0057.
For GGAGUCCUUACUAUACAACCUACUACCUCA, in that order: 0.174 ± 0.011 and 0.0555 ± 0.021.
For GGAGACGUUAGUAUACAACCUACUACCUCA, in that order: 0.119 ± 0.013 and 0.00686 ± 0.0036.
For the sequence GGAGAGGAUACUAUAGAACCUACUAGCUCA, the figures for the “pre-steady-state target cleavage rate” value in experiment [1] and in experiment [2] were 0.00752 ± 0.0035 and 0.00254 ± 0.0018, respectively.
For GGAGACCUUACUAUACAACCUACUACCUUA, in that order: 0.174 ± 0.019 and 0.0898 ± 0.034.
For the sequence GGAGAGGAUACUAUACAACCUACUCACCUCA, the “pre-steady-state target cleavage rate” value came to 0.138 ± 0.016 in experiment [1] and 0.00339 ± 0.0021 in experiment [2].
For GGAGAGGAUACUAUUCAUCCUACUACCUCA, in that order: 0.273 ± 0.02 and 0.00619 ± 0.0034.
For GGAGACGAUACUAUUCAACCUAGUACCUCA, in that order: 0.0492 ± 0.01 and 0.0035 ± 0.0018.
Take GGAGACCUAACUAUACGACCUACUACCUCA: the entries for the “pre-steady-state target cleavage rate” value in experiment [1] and in experiment [2] were 0.0254 ± 0.011 and 0.00758 ± 0.0045, respectively.
As to GGAGACCUAACUAUACAAGCUACUACCUGA, the “pre-steady-state target cleavage rate” value was found to be 0.235 ± 0.043 in experiment [1] and 0.00345 ± 0.003 in experiment [2].
For the sequence GGAGAGGAUACUAUACAACCUACUACCACA, the entries for the “pre-steady-state target cleavage rate” value in experiment [1] and in experiment [2] were 0.171 ± 0.017 and 0.00641 ± 0.0021, respectively.
On to GGAGACGUUACUAUACAACCUACUACCUCA, for which the “pre-steady-state target cleavage rate” value is 0.186 ± 0.014 in experiment [1] and 0.0209 ± 0.0092 in experiment [2].
For “GGAGACCUAUGUAUACAACCUACUACCUCA [g2:g19:cont:t1A]”, in that order: 0.0765 ± 0.012 and 0.00649 ± 0.0034.
On to GGAGACCAAACUUUACAACCUACUACCUCA, for which the “pre-steady-state target cleavage rate” value in experiment [1] was 0.137 ± 0.034; in experiment [2] it was 0.011 ± 0.0057.
For GGAGACGAUAGUAAACAACCUACUACCUCA, in that order: 0.134 ± 0.01 and 0.00554 ± 0.004.
For GGAGUGGAUACUGUACAACCUACUACCUCA, in that order: 0.178 ± 0.0077 and 0.109 ± 0.039.
As to GGAGAGGAUACUAUACAACCUACUACUCA, the results for the “pre-steady-state target cleavage rate” value in experiment [1] and in experiment [2] were 0.109 ± 0.017 and 0.00563 ± 0.0029, respectively.
GGAGACGAAACUUUACAACCUACUACCUCA: the results for the “pre-steady-state target cleavage rate” value in experiment [1] and in experiment [2] were 0.213 ± 0.03 and 0.0147 ± 0.0064, respectively.
For GGAGACCUUACUAAACAACCUACUACCUCA, in that order: 0.112 ± 0.012 and 0.00463 ± 0.0036.
For GGAGUGGAUACUAAACAACCUACUACCUGA, in that order: 0.0827 ± 0.012 and 0.00228 ± 0.0017.
